We go through 40 compounds from PubChem BioAssay (Tox21).

A number with no mark means an inactive call. Records with an inconclusive call do not appear. A call without a number means that no potency is given here. Activity calls are given as the source filed them. The call rests on the fitted dose curve.
Potency means the concentration at half of the fitted maximal effect.

The first assay deals with Acetylcholinesterase (Homo sapiens) (UniProt P22303). The experiment in a line: Acetylcholinesterase (AChE) small molecule antagonists: colormetric cell-based qHTS assay (AID 1347395). Further: nearly all actives have a fitted effect of over 30% in size. Particulars: SH-SY5Y cells AChE activity, colorimetric (Ellman); series mostly up to 115 µM. The gist of the method: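 In this cell-based qHTS, attached SH-SY5Y cells were treated with test chemicals for 30 min, after which acetylthiocholine hydrolysis was followed by DTNB colour development over 90 min at 37 C.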
Acetylcholinesterase (Homo sapiens), sequence (P22303 whole entry, looked up): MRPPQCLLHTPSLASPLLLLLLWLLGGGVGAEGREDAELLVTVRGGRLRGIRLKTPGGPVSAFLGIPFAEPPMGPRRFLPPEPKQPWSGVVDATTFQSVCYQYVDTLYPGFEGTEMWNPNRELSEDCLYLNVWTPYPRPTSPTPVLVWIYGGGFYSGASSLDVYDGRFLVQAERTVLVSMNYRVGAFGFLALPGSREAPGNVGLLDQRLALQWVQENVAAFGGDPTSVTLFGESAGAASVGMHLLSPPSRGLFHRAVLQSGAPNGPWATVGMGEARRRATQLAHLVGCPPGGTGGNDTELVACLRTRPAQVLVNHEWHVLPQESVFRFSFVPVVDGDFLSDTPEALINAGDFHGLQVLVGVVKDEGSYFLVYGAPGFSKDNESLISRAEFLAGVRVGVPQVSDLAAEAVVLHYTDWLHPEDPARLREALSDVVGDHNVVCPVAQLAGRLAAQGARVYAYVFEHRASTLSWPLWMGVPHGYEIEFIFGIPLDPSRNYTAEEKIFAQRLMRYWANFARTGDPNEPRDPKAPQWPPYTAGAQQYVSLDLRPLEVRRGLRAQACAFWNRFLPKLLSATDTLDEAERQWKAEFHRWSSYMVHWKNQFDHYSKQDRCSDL
For orientation: Quantitative high-throughput screening tests each substance at several concentrations.
For `Nc1cccc(O)c1`, the Potency entry is “inactive”.
For the compound `CCN(CC)c1ccc(C=O)c(O)c1`, the Potency is 39.9 µM (active).
On to `CC(C)(N)C#N`, for which the Potency entry was “inactive”.
In the case of `CC[C@H](C)COC(=O)/C=C/c1ccc(N=Cc2ccc(OC)cc2)cc1`, the Potency entry is “inactive”.
With `S=c1nc[nH]c2nc[nH]c12`, the Potency entry was “inactive”.
Regarding `CCCCC(CC)CN1C(=O)C2C3C=CC(C3)C2C1=O` (stereo not given), the Potency result was “inactive”.
On to `CCCNC(C)C(=O)Nc1ccccc1C` (stereo not given), for which the Potency entry is “inactive”.
With `CCCCCCCCOS(=O)(=O)O`, the Potency result is “inactive”.
With `COC(=O)CCCC(=O)O`, the Potency result is “inactive”.
For `Cc1cccc(Nc2cc(Cl)nc(SCC(=O)O)n2)c1C`, the Potency result was “inactive”.
Same read-out and setting: to `CC1=CC(C)C(C=O)C(C)C1` (stereo not given) belongs “inactive”; to `O=C(O)CSCC(=O)NC1CCSC1=O` (stereo not given), “inactive”.
The same measure, in the same setting: the same measure for `O=C1CCCCCCCCCCC1`: “inactive”; for `C[C@@H]1C[C@H]2[C@@H]3CCC4=CC(=O)C=C[C@]4(C)[C@@]3(F)[C@@H](O)C[C@]2(C)[C@@]1(O)C(=O)COC(=O)c1ccncc1`: “inactive”; for `C=C(C)C(=O)OCCCCCC`: “inactive”.
For `O=C(Cl)c1c(Cl)cccc1Cl`, the Potency was 64 µM (active).
For the compound `O=C(O)C1CCC(C(=O)O)CC1` (stereo not given), the Potency result was “inactive”.
Still for that read-out and setting: the same measure for `Cn1cnc2c(=O)[nH]c(N)nc21`: “inactive”; for `CCCOc1ccc2nc(NC(=O)OC)[nH]c2c1`: “inactive”; for `O=C1CCCC(=O)O1`: “inactive”.
On to `CC[N+](CC)(CC(=O)Nc1c(C)cccc1C)Cc1ccccc1` (tested in a mixture with another compound), for which the Potency result was “inactive”.
Take `CCOC(=O)C(C)(C)Oc1ccc(Cl)cc1`: the Potency entry is “inactive”.
As to `CC1=C(/C=C/C(C)=C/C=C/C(C)=C/C(=O)O)C(C)(C)CCC1`, the Potency result was “inactive”.
As to `C=C/C(C)=C/C/C=C(\C)CCC=C(C)C`, the Potency result is “inactive”.
The same measure, in the same setting: to `Nc1nc(N)c2nc(CNc3ccc(C(=O)N[C@@H](CCC(=O)O)C(=O)O)cc3)cnc2n1` belongs “inactive”.
As for `CNCCC(Oc1ccccc1OC)c1ccccc1` (stereo not given), the Potency result is “inactive”.
Regarding `CC(=O)Oc1ccccc1C(=O)Nc1ncc([N+](=O)[O-])s1`, the Potency entry is “inactive”.
For the compound `CC(C)(C)NC(=O)[C@H]1CC[C@H]2[C@@H]3CC[C@H]4NC(=O)C=C[C@]4(C)[C@H]3CC[C@]12C`, the Potency result was “inactive”.
Turning to `CO[Si](C)(C)OC`, the Potency result was “inactive”.
In the case of `O=C(O)C1(C(=O)O)CCC1.[NH2-].[NH2-].[Pt+2]`, the Potency result was “inactive”.
As to `CN1N=C(C(N)=O)CCC1=O`, the Potency result is “inactive”.
For `Cc1ccc(Cl)c(Nc2ccccc2C(=O)O)c1Cl`, the Potency result was “inactive”.
For the compound `CCCCNc1c(C(=O)OCC)c(C)nc2c1cnn2CC`, the Potency entry is “inactive”.
As to `C[C@@H](O)C(=O)O`, the Potency entry was “inactive”.
As to `C=C[C@](C)(O)CC[C@@H]1[C@@]2(C)CCCC(C)(C)[C@@H]2CC[C@@]1(C)O`, the Potency result was “inactive”.
Regarding `O=C(c1ccc2c(c1)C(=O)OC2=O)c1ccc2c(c1)C(=O)OC2=O`, the Potency entry is “inactive”.
With `CN1C(=O)N(C)C(O)C1O` (stereo not given), the Potency entry was “inactive”.
For `Nc1ccc2c(c1)CN1C(=O)c3ccccc3C1=N2`, the activity, negative = inhibition was -3.06% [at 23.6 µM].
Take `Cc1ccc(Br)cc1`: the Potency result is “inactive”.
On the same count and under the same terms, the same measure for `CCCCCCCC(=O)OCCCCCC`: “inactive”.

A further assay shares this target. The experiment in a line: Acetylcholinesterase (AChE) small molecule antagonists: enzyme-based qHTS assay (AID 1347397). Further: nearly all actives have a fitted effect of over 55% in size. Particulars: Potency: AChE enzyme activity inhibition; outcome: AChE enzyme activity inhibition; series mostly up to 115 µM. The gist of the method:
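Compound or DMSO vehicle was pin-transferred onto recombinant human AChE (50 mU/mL as dispensed) and left 30 min at room temperature. Acetylthiocholine with DTNB then started the reaction, read colorimetrically 10 min later.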
`Nc1cccc(O)c1`: the Potency result was “inactive”.
For `CCN(CC)c1ccc(C=O)c(O)c1`, the Potency result is “inactive”.
The same measure, in the same setting: to `CC(C)(N)C#N` belongs “inactive”.
The same measure, in the same setting: to `CC[C@H](C)COC(=O)/C=C/c1ccc(N=Cc2ccc(OC)cc2)cc1` belongs “inactive”; to `S=c1nc[nH]c2nc[nH]c12`, “inactive”.
In the case of `CCCCC(CC)CN1C(=O)C2C3C=CC(C3)C2C1=O` (stereo not given), the Potency entry is “inactive”.
In the case of `CCCNC(C)C(=O)Nc1ccccc1C` (stereo not given), the Potency entry is “inactive”.
For `CCCCCCCCOS(=O)(=O)O`, the Potency result is “inactive”.
On to `COC(=O)CCCC(=O)O`, for which the Potency entry is “inactive”.
In the case of `Cc1cccc(Nc2cc(Cl)nc(SCC(=O)O)n2)c1C`, the Potency result was “inactive”.
With `CC1=CC(C)C(C=O)C(C)C1` (stereo not given), the Potency entry is “inactive”.
The same measure, in the same setting: to `O=C(O)CSCC(=O)NC1CCSC1=O` (stereo not given) belongs “inactive”.
Consider `O=C1CCCCCCCCCCC1`, for which the Potency entry was “inactive”.
With `C[C@@H]1C[C@H]2[C@@H]3CCC4=CC(=O)C=C[C@]4(C)[C@@]3(F)[C@@H](O)C[C@]2(C)[C@@]1(O)C(=O)COC(=O)c1ccncc1`, the Potency result was “inactive”.
In the case of `C=C(C)C(=O)OCCCCCC`, the Potency result is “inactive”.
As for `O=C(Cl)c1c(Cl)cccc1Cl`, the Potency result was “inactive”.
As to `O=C(O)C1CCC(C(=O)O)CC1` (stereo not given), the Potency entry is “inactive”.
For `Cn1cnc2c(=O)[nH]c(N)nc21`, the Potency result was “inactive”.
Take `CCCOc1ccc2nc(NC(=O)OC)[nH]c2c1`: the Potency result was “inactive”.
For the compound `O=C1CCCC(=O)O1`, the Potency result is “inactive”.
Turning to `CC[N+](CC)(CC(=O)Nc1c(C)cccc1C)Cc1ccccc1` (tested in a mixture with another compound), the Potency entry was “inactive”.
The same measure, in the same setting: to `CCOC(=O)C(C)(C)Oc1ccc(Cl)cc1` belongs “inactive”; to `CC1=C(/C=C/C(C)=C/C=C/C(C)=C/C(=O)O)C(C)(C)CCC1`, “inactive”.
In the case of `C=C/C(C)=C/C/C=C(\C)CCC=C(C)C`, the Potency result is “inactive”.
On the same count and under the same terms, to `Nc1nc(N)c2nc(CNc3ccc(C(=O)N[C@@H](CCC(=O)O)C(=O)O)cc3)cnc2n1` belongs “inactive”.
As to `CNCCC(Oc1ccccc1OC)c1ccccc1` (stereo not given), the Potency result was “inactive”.
In the case of `CC(=O)Oc1ccccc1C(=O)Nc1ncc([N+](=O)[O-])s1`, the Potency result was “inactive”.
For `CC(C)(C)NC(=O)[C@H]1CC[C@H]2[C@@H]3CC[C@H]4NC(=O)C=C[C@]4(C)[C@H]3CC[C@]12C`, the Potency result is “inactive”.
On to `CO[Si](C)(C)OC`, for which the Potency entry was “inactive”.
On the same count and under the same terms, the same measure for `O=C(O)C1(C(=O)O)CCC1.[NH2-].[NH2-].[Pt+2]`: 21.9 µM (active); for `CN1N=C(C(N)=O)CCC1=O`: “inactive”; for `Cc1ccc(Cl)c(Nc2ccccc2C(=O)O)c1Cl`: “inactive”.
Consider `CCCCNc1c(C(=O)OCC)c(C)nc2c1cnn2CC`, for which the Potency entry was “inactive”.
Same read-out and setting: to `C[C@@H](O)C(=O)O` belongs “inactive”; to `C=C[C@](C)(O)CC[C@@H]1[C@@]2(C)CCCC(C)(C)[C@@H]2CC[C@@]1(C)O`, “inactive”; to `O=C(c1ccc2c(c1)C(=O)OC2=O)c1ccc2c(c1)C(=O)OC2=O`, “inactive”.
Take `CN1C(=O)N(C)C(O)C1O` (stereo not given): the Potency entry is “inactive”.
Take `Nc1ccc2c(c1)CN1C(=O)c3ccccc3C1=N2`: the activity change, negative = inhibition was 1.39% [at 23.6 µM].
As for `Cc1ccc(Br)cc1`, the Potency entry was “inactive”.
Turning to `CCCCCCCC(=O)OCCCCCC`, the Potency entry is “inactive”.
